{
  "source": "PubChem BioAssay AID1117361",
  "about": "(Southern Research Institute, 2015)",
  "note": "Hit rate of the full screen: of about 3,600 compounds, about 900 (25%) were called active. Not all results are given here. Results with a measured potency or affinity are listed apart. A number with no mark means an inactive call. How the calls were made is not given here.",
  "data": [
    {"target": "Protein Tat (Human immunodeficiency virus type 1 group M subtype B (isolate HXB2)) (UniProt P04608)", "experiment": "HIV-1 Tat–TAR interaction blockers – biochemical, fluorescence polarization, FAM-labeled TAR RNA, counter-screen for Vif-APOBEC3G degradation inhibitor project, dose response (AID 1117361)", "conditions": "Tat-TAR RNA binding; series mostly up to 100 µM; inhibition: at the top concentration", "units": {"inhibition": "%"}, "values": [
      {"compound": "CCOC(=O)CC1Sc2ccccc2NC1=O", "note": "(stereo unspecified)", "outcome": "inactive"},
      {"compound": "Cc1cc(C)n(Cc2ccc(NC(=O)c3nn(C)cc3[N+](=O)[O-])cc2)n1", "outcome": "inactive"},
      {"compound": "Cc1ccc2[nH]c(=O)c(CN(Cc3cccnc3)C(=O)c3ccncc3)cc2c1", "outcome": "inactive"},
      {"compound": "COC(=O)Nc1sc2nc(C)cc(C)c2c1-n1cccc1", "inhibition": 8.78},
      {"compound": "O=C(COc1ccc([N+](=O)[O-])cc1)NC(C(=O)O)C(O)c1cccc([N+](=O)[O-])c1", "note": "(stereo unspecified)", "inhibition": 12.4},
      {"compound": "CCn1c(COc2ccc(=O)n(-c3ccccc3)n2)nnc1SCc1ccc(C)cc1", "outcome": "inactive"},
      {"compound": "CCc1ccc(NC(=O)C(C)Oc2nnc(-c3cccs3)c(-c3cccs3)n2)cc1", "note": "(stereo unspecified)", "inhibition": 2.7},
      {"compound": "Cc1ccccc1SCc1noc(C(=O)NC(C)C)c1C(=O)O", "inhibition": 6.08},
      {"compound": "CN(Cc1cccs1)C(=O)Cn1cnc2ccccc2c1=O", "outcome": "inactive"},
      {"compound": "COc1ccc([N+](=O)[O-])cc1CSc1nnc(NC(C)=O)s1", "inhibition": 9.9},
      {"compound": "COCCSc1nnc(NC(=O)Cc2ccccc2OC)s1", "inhibition": 8.11},
      {"compound": "Oc1ccc(/C=C/c2cnccn2)cc1", "outcome": "inactive"},
      {"compound": "Cc1ccc(C)c(S(=O)(=O)Nc2ccc3scnc3c2)c1", "inhibition": 1.36},
      {"compound": "O=C(Nc1nncs1)c1c(F)c(F)c(F)c(F)c1F", "inhibition": 19.1},
      {"compound": "O=C(CN(C1CCCCC1)S(=O)(=O)c1ccccc1)N1CCCC1", "inhibition": 5.41},
      {"compound": "Cc1nc2ccccn2c1/C(O)=C1\\C(=O)C(=O)N(CCCn2ccnc2)C1c1ccncc1", "note": "(stereo unspecified)", "inhibition": 18.9},
      {"compound": "CCN(CC)CCCN1CC(O)=C(c2nc3ccccc3s2)C1=N", "inhibition": 5.41},
      {"compound": "Cc1cc(Nc2ccc(C)c(C)c2)n2nc(C)nc2n1", "inhibition": 2.03},
      {"compound": "O=S(=O)(Nc1ccc(N2CCOCC2)cc1)c1ccccc1", "outcome": "inactive"},
      {"compound": "Cc1cc(C(=O)N2CCOCC2)n(-c2ccccc2)n1", "inhibition": 4.73},
      {"compound": "Cc1nn(-c2c(Cl)cc(Cl)cc2Cl)c(=O)c2ccccc12", "inhibition": 8.35},
      {"compound": "CC(Sc1nnnn1-c1ccccc1)C(=O)Nc1ccc(Cl)cn1", "note": "(stereo unspecified)", "outcome": "inactive"},
      {"compound": "O=C(CN1C(=O)C2CC=CCC2C1=O)OCCN1C(=O)c2ccccc2C1=O", "note": "(stereo unspecified)", "outcome": "inactive [at 50 µM]"},
      {"compound": "Cc1ccc(CCNC(=O)C2CCC(=O)N2C2CCCC2)cc1", "note": "(stereo unspecified)", "inhibition": 1.36},
      {"compound": "Cc1c(NS(=O)(=O)c2cccc(C(=O)NCc3ccncc3)c2)c(=O)n(-c2ccccc2)n1C", "inhibition": 0.68},
      {"compound": "O=S(=O)(NCc1ccccc1Cl)c1cnc[nH]1", "inhibition": 2.73},
      {"compound": "CNC(=S)N(Cc1ccc(OC)cc1)C1CC(=O)N(c2ccc(Cl)cc2)C1=O", "note": "(stereo unspecified)", "inhibition": 10.8},
      {"compound": "CCN1CCN(Cc2ccc(NC(=O)Nc3ccccc3)cc2)CC1", "outcome": "inactive"},
      {"compound": "COc1ccc2cc(C(=O)Nc3ccc(O)cc3)sc(=O)c2c1OC", "inhibition": 25.6},
      {"compound": "CCCC(=O)NNC(=O)Nc1ccccc1", "inhibition": 10.3},
      {"compound": "O=C(NCC1CCCO1)c1c(O)c2c([nH]c1=O)CCCC2", "note": "(stereo unspecified)", "outcome": "inactive"}
    ]}
  ]
}
